{"source": "PubChem BioAssay", "key": {"[1]": {"assay": "binders of probe aFSTL3 on microarray, primary screen, stem cell growth factor project, biochemical, small-molecule microarray, fluorescence 635/667 (AID 1064);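 note: measures binding of the biotinylated anti-FSTL3 antibody to printed compounds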", "conditions": "higher = more signal"}, "[2]": {"assay": "binders from COS7 lysate, DM2A8 probe, primary screen, torsin A project, cell lysate, small-molecule microarray, fluorescence 635/667 (AID 1065)", "conditions": "higher = more signal, COS7 lysate expressing mutant human TOR1A"}, "[3]": {"assay": "binders of probe aFGF2 on microarray, primary screen, stem cell growth factor project, biochemical, small-molecule microarray, fluorescence 635/667 (AID 1067);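 note: measures binding of biotinylated aFGF2 protein to printed compounds on slides; z-score merges feature fluorescence and signal-to-noise across triplicate slides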", "conditions": "higher = more signal"}, "[4]": {"assay": "binders of probe aFGF10 on microarray, primary screen, stem cell growth factor project, biochemical, small-molecule microarray, fluorescence 635/667 (AID 1071);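 note: score merges 667 nm spot intensity and signal to noise from triplicate slides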", "conditions": "higher = more signal"}, "[5]": {"molecular_target": "Neurogenic locus notch homolog protein 2 (Homo sapiens) (UniProt Q04721)", "assay": "Notch2 binders on small-molecule microarrays, primary screen, biochemical, small-molecule microarray, 635 nm fluorescence, stem cell growth factors (AID 1073)", "conditions": "Notch2 binding, higher = more signal"}, "[6]": {"molecular_target": "Pro-neuregulin-1, membrane-bound isoform (Homo sapiens) (UniProt Q02297)", "sequence (Q02297 whole entry, looked up, canonical isoform)": "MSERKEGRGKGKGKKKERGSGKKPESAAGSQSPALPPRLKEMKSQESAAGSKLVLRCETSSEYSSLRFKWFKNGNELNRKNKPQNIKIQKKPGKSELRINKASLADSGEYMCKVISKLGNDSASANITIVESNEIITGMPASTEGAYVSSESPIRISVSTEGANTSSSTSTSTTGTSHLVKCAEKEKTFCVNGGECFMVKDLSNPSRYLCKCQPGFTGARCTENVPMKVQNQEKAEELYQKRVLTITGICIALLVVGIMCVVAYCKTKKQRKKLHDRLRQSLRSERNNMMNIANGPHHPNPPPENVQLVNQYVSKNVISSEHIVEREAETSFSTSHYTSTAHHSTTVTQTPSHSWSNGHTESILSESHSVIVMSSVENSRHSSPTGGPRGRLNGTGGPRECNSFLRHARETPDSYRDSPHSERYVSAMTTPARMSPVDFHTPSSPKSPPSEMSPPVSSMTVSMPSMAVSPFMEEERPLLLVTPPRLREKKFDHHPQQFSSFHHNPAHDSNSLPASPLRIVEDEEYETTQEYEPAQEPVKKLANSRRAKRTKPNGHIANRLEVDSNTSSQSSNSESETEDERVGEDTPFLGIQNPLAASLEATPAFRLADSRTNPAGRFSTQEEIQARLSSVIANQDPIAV", "assay": "NRG1 binders on small-molecule microarrays, primary screen, psychiatric disease protein project, biochemical, small-molecule microarray, fluorescence 635/667 (AID 1075);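 note: score combines 667 nm spot fluorescence with signal to noise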", "conditions": "NRG1 binding, 635 nm fluorescence, higher = more signal"}, "[7]": {"test_system": "Neuregulin-1 EGF-like domain", "assay": "binders of neuregulin-1 EGF-like domain, primary screen, biochemical, small-molecule microarray, 635 nm fluorescence (AID 1081);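 note: binding of the protein to compounds printed on small-molecule microarray slides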", "conditions": "small-molecule microarray binding, higher = more signal"}, "[8]": {"assay": "FRG1 promoter luciferase signal modulators, primary screen, FRG1 inhibition for FSHD, cell-based, C2C12 myotubes, firefly/Renilla luciferase, luminescence (AID 1084)", "conditions": "higher = more signal, called active from +8 up or from −8 down"}, "[9]": {"assay": "binders of probe aFST on microarray, primary screen, stem cell growth factor project, biochemical, small-molecule microarray, fluorescence 635/667 (AID 1086);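 note: score merges 667 nm fluorescence with signal-to-noise of each printed compound spot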", "conditions": "higher = more signal"}, "[10]": {"assay": "binders of probe aHhip on microarray, primary screen, stem cell growth factor project, biochemical, small-molecule microarray, fluorescence 635/667 (AID 1087);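 note: score merges spot fluorescence at 667nm with spot signal to noise ratio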", "conditions": "higher = more signal"}, "[11]": {"test_system": "PRMT1 (protein arginine N-methyltransferase 1)", "assay": "PRMT1 binders on small-molecule microarrays, primary screen, biochemical, small-molecule microarray, 635 nm fluorescence (AID 1088);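 note: binding of Prmt1 protein to compounds spotted on small-molecule microarray slides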", "conditions": "small-molecule microarray binding, higher = more signal"}, "[12]": {"assay": "yeast growth modulation, basal conditions, primary screen, YJM789 clinical isolate, OD600, 24 h (AID 1089);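 note: growth of clinical yeast isolate S. cerevisiae YJM 789 seeded 1000 cells per well; test concentration not given here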", "conditions": "S. cerevisiae YJM789 growth, higher = more signal, called active from +8 up or from −8 down"}, "[13]": {"assay": "fission yeast growth modulation, primary screen, strain 972, OD600, 24 h, no modulator (AID 1090);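 note: basal condition with compound alone and no growth modifier present; test concentration not given here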", "conditions": "S. pombe 972 growth, higher = more signal, called active from +8 up or from −8 down"}, "[14]": {"assay": "S. cerevisiae growth modulation with rapamycin, primary screen, strain BY4716, OD600, 96 h (AID 1091); note: test concentration not given here", "conditions": "higher = more signal, called active from +8 up or from −8 down"}, "[15]": {"molecular_target": "Torsin-1A-interacting protein 2 (Homo sapiens) (UniProt Q8NFQ8)", "sequence (Q8NFQ8 whole entry, looked up)": "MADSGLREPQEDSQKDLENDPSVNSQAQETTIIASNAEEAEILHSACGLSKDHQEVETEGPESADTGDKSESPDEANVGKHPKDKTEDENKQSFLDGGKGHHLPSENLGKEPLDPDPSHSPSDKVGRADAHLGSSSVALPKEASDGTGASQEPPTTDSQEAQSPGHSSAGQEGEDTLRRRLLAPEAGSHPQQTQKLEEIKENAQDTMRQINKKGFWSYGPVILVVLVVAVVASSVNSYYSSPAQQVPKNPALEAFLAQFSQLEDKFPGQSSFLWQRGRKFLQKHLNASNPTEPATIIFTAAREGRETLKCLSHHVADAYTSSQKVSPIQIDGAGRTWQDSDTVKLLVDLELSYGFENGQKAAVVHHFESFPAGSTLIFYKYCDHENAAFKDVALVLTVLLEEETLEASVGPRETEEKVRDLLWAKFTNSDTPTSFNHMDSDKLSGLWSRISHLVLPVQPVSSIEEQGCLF", "assay": "LULL1 binders on small-molecule microarray, primary screen, cell lysate, human LULL1 lysate, 635/667 nm fluorescence (AID 1092);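 note: score merges per-feature 667 nm fluorescence with signal-to-noise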", "conditions": "hLULL1 lysate binding, 635 nm fluorescence, higher = more signal"}, "[16]": {"assay": "E. coli growth modulation, two-sided OD650, primary screen, E. coli filamentation project, strain DRC41, 24 h (AID 1093);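 note: MC1000 strain lacking acrAB efflux and sulA so SOS filamentation is blocked; test concentration not given here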", "conditions": "OD650, 24 h, higher = more signal, called active from +8 up or from −8 down"}, "[17]": {"assay": "small-molecule microarray binders of probe aLefty2, primary screen, biochemical, biotinylated probe, 635/667 nm fluorescence (AID 1094);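 note: score merges spot fluorescence near 667 nm with spot signal-to-noise ratio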", "conditions": "higher = more signal"}, "[18]": {"test_system": "Noggin (protein binding on small-molecule microarray)", "assay": "Noggin binders on small-molecule microarray, primary screen, biochemical, 635/667 nm fluorescence (AID 1095);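 note: score merges 667 nm feature fluorescence with signal to noise over triplicate slides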", "conditions": "635 nm fluorescence, higher = more signal"}, "[19]": {"molecular_target": "Neurogenic locus notch homolog protein 3 (Homo sapiens) (UniProt Q9UM47)", "sequence (Q9UM47 whole entry, looked up)": "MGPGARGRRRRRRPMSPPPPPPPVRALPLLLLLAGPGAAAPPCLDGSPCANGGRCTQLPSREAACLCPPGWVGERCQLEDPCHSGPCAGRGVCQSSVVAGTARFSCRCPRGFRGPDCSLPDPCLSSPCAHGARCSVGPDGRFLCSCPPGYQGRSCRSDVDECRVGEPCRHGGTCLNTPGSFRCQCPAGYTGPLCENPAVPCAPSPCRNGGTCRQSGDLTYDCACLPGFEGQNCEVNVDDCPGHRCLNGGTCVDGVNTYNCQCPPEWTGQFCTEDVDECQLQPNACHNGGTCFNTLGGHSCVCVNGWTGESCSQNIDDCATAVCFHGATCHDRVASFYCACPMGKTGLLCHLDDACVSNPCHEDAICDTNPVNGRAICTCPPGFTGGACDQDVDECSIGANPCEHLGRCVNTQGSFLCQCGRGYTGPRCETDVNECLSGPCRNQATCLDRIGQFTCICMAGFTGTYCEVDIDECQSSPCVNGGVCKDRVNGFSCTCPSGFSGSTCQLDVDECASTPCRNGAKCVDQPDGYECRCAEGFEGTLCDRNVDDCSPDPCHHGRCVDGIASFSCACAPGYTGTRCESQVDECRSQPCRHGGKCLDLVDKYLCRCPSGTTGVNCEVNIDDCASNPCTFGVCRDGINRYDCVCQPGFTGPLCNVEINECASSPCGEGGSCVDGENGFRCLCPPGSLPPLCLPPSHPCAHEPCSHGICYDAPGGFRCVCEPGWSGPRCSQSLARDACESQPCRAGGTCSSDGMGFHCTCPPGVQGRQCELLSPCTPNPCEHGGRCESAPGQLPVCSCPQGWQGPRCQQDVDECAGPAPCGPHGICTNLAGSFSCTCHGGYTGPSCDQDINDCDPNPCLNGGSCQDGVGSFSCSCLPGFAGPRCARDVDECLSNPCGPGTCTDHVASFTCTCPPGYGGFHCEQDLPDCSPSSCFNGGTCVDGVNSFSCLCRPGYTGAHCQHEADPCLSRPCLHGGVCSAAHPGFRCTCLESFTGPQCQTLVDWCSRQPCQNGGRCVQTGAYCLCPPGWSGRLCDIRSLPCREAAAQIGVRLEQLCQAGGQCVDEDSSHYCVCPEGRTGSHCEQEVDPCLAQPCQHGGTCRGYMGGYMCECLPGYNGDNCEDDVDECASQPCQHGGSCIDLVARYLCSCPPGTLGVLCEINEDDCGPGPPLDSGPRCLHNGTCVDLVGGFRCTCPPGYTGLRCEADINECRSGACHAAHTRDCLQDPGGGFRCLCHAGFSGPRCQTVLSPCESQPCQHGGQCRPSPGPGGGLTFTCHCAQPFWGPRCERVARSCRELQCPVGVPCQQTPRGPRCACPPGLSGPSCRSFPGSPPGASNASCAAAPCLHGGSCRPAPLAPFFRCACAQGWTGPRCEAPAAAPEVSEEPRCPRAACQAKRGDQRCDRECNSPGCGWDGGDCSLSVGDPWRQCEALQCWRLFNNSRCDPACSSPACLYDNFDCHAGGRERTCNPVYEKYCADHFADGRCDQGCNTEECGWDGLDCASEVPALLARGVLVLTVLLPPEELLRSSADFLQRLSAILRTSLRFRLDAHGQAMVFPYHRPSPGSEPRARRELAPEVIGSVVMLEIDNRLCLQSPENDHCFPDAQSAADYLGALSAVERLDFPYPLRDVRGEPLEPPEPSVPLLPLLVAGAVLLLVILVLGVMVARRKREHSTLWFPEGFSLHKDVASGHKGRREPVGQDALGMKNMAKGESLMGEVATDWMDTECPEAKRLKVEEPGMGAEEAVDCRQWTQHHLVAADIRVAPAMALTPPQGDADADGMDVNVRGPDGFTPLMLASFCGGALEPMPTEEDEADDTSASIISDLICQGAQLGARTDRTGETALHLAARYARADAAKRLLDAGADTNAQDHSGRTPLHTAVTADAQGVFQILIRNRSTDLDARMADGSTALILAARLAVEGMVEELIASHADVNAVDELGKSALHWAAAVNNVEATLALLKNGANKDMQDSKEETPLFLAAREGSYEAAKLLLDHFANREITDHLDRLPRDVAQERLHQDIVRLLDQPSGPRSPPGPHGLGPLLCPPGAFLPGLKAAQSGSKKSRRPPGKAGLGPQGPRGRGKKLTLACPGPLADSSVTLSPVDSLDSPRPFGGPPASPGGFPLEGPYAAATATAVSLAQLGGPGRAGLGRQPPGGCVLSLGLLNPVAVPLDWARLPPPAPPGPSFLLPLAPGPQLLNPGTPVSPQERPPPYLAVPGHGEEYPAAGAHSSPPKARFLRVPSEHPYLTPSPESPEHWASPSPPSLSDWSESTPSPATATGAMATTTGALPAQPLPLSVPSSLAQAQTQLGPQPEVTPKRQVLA", "assay": "NOTCH3 binders on small-molecule microarray, primary screen, biochemical, 635/667 nm fluorescence (AID 1096)", "conditions": "NOTCH3 binding, 635 nm fluorescence, higher = more signal"}, "[20]": {"assay": "small-molecule microarray binders of probe aEGFR, primary screen, biochemical, biotinylated probe, 635/667 nm fluorescence (AID 1097);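 note: probe is a biotinylated anti-EGFR antibody binding compounds printed on slides; score combines fluorescence near 667 nm and signal to noise of each spot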", "conditions": "higher = more signal"}}, "note": "Activity calls are given as the source filed them."}
{"smiles": "O=C1c2ccccc2[C@](Cc2ccccc2I)(C(=O)NCCN2CCOCC2)[C@H](c2ccc(CO)cc2)N1Cc1ccccc1C(F)(F)F", "values": [{"measurement": "composite z-score", "setting": "[1]", "result": -0.103}, {"measurement": "composite z-score", "setting": "[2]", "result": 0.321}, {"measurement": "composite z-score", "setting": "[3]", "result": -0.1}, {"measurement": "composite z-score", "setting": "[4]", "result": 0.0371}, {"measurement": "composite z-score", "setting": "[5]", "result": 0.614}, {"measurement": "composite z-score", "setting": "[6]", "result": 1.2}, {"measurement": "composite z-score", "setting": "[7]", "result": 1.25}, {"measurement": "z-score", "setting": "[8]", "result": "-1.66 (inactive)"}, {"measurement": "composite z-score", "setting": "[9]", "result": 0.558}, {"measurement": "composite z-score", "setting": "[10]", "result": 0.0156}, {"measurement": "composite z-score", "setting": "[11]", "result": 1.56}, {"measurement": "z-score", "setting": "[12]", "result": "-1.06 (inactive)"}, {"measurement": "z-score", "setting": "[13]", "result": "-1.06 (inactive)"}, {"measurement": "z-score", "setting": "[14]", "result": "-0.132 (inactive)"}, {"measurement": "composite z-score", "setting": "[15]", "result": 2.95}, {"measurement": "z-score", "setting": "[16]", "result": "-1.82 (inactive)"}, {"measurement": "composite z-score", "setting": "[17]", "result": -0.0376}, {"measurement": "composite z-score", "setting": "[18]", "result": 0.307}, {"measurement": "composite z-score", "setting": "[19]", "result": 1.01}, {"measurement": "composite z-score", "setting": "[20]", "result": -0.109}]}
{"smiles": "C=CC[C@]12N=C(c3ccc(OCCCO)cc3)O[C@H]1c1ccccc1N(CCC)C2=O", "values": [{"measurement": "composite z-score", "setting": "[1]", "result": 1.08}, {"measurement": "composite z-score", "setting": "[2]", "result": 1.02}, {"measurement": "composite z-score", "setting": "[3]", "result": 0.239}, {"measurement": "composite z-score", "setting": "[4]", "result": 0.367}, {"measurement": "composite z-score", "setting": "[5]", "result": 0.481}, {"measurement": "composite z-score", "setting": "[6]", "result": 1.56}, {"measurement": "composite z-score", "setting": "[7]", "result": 1.35}, {"measurement": "z-score", "setting": "[8]", "result": "0.43 (inactive)"}, {"measurement": "composite z-score", "setting": "[9]", "result": 2}, {"measurement": "composite z-score", "setting": "[10]", "result": -0.0961}, {"measurement": "composite z-score", "setting": "[11]", "result": 1.55}, {"measurement": "z-score", "setting": "[12]", "result": "-1.42 (inactive)"}, {"measurement": "z-score", "setting": "[13]", "result": "-2.04 (inactive)"}, {"measurement": "z-score", "setting": "[14]", "result": "-1.06 (inactive)"}, {"measurement": "composite z-score", "setting": "[15]", "result": 2.96}, {"measurement": "z-score", "setting": "[16]", "result": "0.544 (inactive)"}, {"measurement": "composite z-score", "setting": "[17]", "result": 0.15}, {"measurement": "composite z-score", "setting": "[18]", "result": 1.2}, {"measurement": "composite z-score", "setting": "[19]", "result": 1.11}, {"measurement": "composite z-score", "setting": "[20]", "result": 0.198}]}
{"smiles": "[N-]=[N+]=NCc1ccccc1[C@H]1OC(c2ccc(OCCCO)cc2)=N[C@@]1(Cc1ccccc1N=[N+]=[N-])C(=O)N1CCOCC1", "values": [{"measurement": "composite z-score", "setting": "[1]", "result": 0.439}, {"measurement": "composite z-score", "setting": "[2]", "result": -0.154}, {"measurement": "composite z-score", "setting": "[3]", "result": 0.156}, {"measurement": "composite z-score", "setting": "[4]", "result": 0.383}, {"measurement": "composite z-score", "setting": "[5]", "result": 1.55}, {"measurement": "composite z-score", "setting": "[6]", "result": 1.96}, {"measurement": "composite z-score", "setting": "[7]", "result": 1.21}, {"measurement": "z-score", "setting": "[8]", "result": "-1.31 (inactive)"}, {"measurement": "composite z-score", "setting": "[9]", "result": 1.07}, {"measurement": "composite z-score", "setting": "[10]", "result": -0.0994}, {"measurement": "composite z-score", "setting": "[11]", "result": 1.58}, {"measurement": "z-score", "setting": "[12]", "result": "-0.8 (inactive)"}, {"measurement": "z-score", "setting": "[13]", "result": "1.23 (inactive)"}, {"measurement": "z-score", "setting": "[14]", "result": "4.53 (inactive)"}, {"measurement": "composite z-score", "setting": "[15]", "result": 3.36}, {"measurement": "z-score", "setting": "[16]", "result": "0.175 (inactive)"}, {"measurement": "composite z-score", "setting": "[17]", "result": -0.0133}, {"measurement": "composite z-score", "setting": "[18]", "result": 0.123}, {"measurement": "composite z-score", "setting": "[19]", "result": 1.11}, {"measurement": "composite z-score", "setting": "[20]", "result": -0.0031}]}
{"smiles": "CCOC(=O)C[C@H]1[C@H](OC(=O)c2cc3ccccc3oc2=O)[C@@H](NC(=O)c2ccc(-c3ccccc3)cc2)c2cc(OCCCO)ccc2N1C(=O)Cc1ccc(OC)cc1", "values": [{"measurement": "composite z-score", "setting": "[1]", "result": -0.428}, {"measurement": "composite z-score", "setting": "[2]", "result": 0.0922}, {"measurement": "composite z-score", "setting": "[3]", "result": -0.0667}, {"measurement": "composite z-score", "setting": "[4]", "result": 0.67}, {"measurement": "composite z-score", "setting": "[5]", "result": 0.992}, {"measurement": "composite z-score", "setting": "[6]", "result": 0.178}, {"measurement": "composite z-score", "setting": "[7]", "result": 1.18}, {"measurement": "z-score", "setting": "[8]", "result": "0.228 (inactive)"}, {"measurement": "composite z-score", "setting": "[9]", "result": 0.494}, {"measurement": "composite z-score", "setting": "[10]", "result": -0.132}, {"measurement": "composite z-score", "setting": "[11]", "result": 1.2}, {"measurement": "z-score", "setting": "[12]", "result": "-0.792 (inactive)"}, {"measurement": "z-score", "setting": "[13]", "result": "-0.398 (inactive)"}, {"measurement": "z-score", "setting": "[14]", "result": "-0.077 (inactive)"}, {"measurement": "composite z-score", "setting": "[15]", "result": 1.93}, {"measurement": "z-score", "setting": "[16]", "result": "-0.423 (inactive)"}, {"measurement": "composite z-score", "setting": "[17]", "result": -0.212}, {"measurement": "composite z-score", "setting": "[18]", "result": 0.421}, {"measurement": "composite z-score", "setting": "[19]", "result": 1.11}, {"measurement": "composite z-score", "setting": "[20]", "result": 0.148}]}
{"smiles": "C#CCN(C(=O)OC(C)(C)C)[C@H](CO)c1ccccc1", "values": [{"measurement": "composite z-score", "setting": "[1]", "result": -0.402}, {"measurement": "composite z-score", "setting": "[2]", "result": 0.289}, {"measurement": "composite z-score", "setting": "[3]", "result": -0.113}, {"measurement": "composite z-score", "setting": "[4]", "result": 0.0182}, {"measurement": "composite z-score", "setting": "[5]", "result": -0.148}, {"measurement": "composite z-score", "setting": "[6]", "result": -0.329}, {"measurement": "composite z-score", "setting": "[7]", "result": 0.77}, {"measurement": "z-score", "setting": "[8]", "result": "-0.0216 (inactive)"}, {"measurement": "composite z-score", "setting": "[9]", "result": 0.115}, {"measurement": "composite z-score", "setting": "[10]", "result": -0.111}, {"measurement": "composite z-score", "setting": "[11]", "result": 0.738}, {"measurement": "z-score", "setting": "[12]", "result": "-0.365 (inactive)"}, {"measurement": "z-score", "setting": "[13]", "result": "-2.99 (inactive)"}, {"measurement": "z-score", "setting": "[14]", "result": "0.368 (inactive)"}, {"measurement": "composite z-score", "setting": "[15]", "result": 0.444}, {"measurement": "z-score", "setting": "[16]", "result": "-0.223 (inactive)"}, {"measurement": "composite z-score", "setting": "[17]", "result": -0.235}, {"measurement": "composite z-score", "setting": "[18]", "result": 0.582}, {"measurement": "composite z-score", "setting": "[19]", "result": 0.524}, {"measurement": "composite z-score", "setting": "[20]", "result": -0.198}]}
